HT1080-NT tox = kills 2HG-producing HT-1080-NT fibrosarcoma cells. HT-1080-NT fibrosarcoma viability, CellTiter-Glo ATP luminescence, 48 h. Potency, µM (highest dose often 46.1 µM), actives largely listed as cytotoxic. 360,000 compounds, 1.6% hits;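 note: NT is the 2HG producing partner of a matched IDH1 knockdown line; nearly all actives have a fitted effect of over 55% in size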
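HT-1080-NT; 750 cells/well; 5% FBS RPMI; 48 h compound, 37 degrees C; CellTiter-Glo luminescence; curve fitting and curve-class assignment.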
DT40 TDP1 no CPT = qHTS for Inhibitors of human tyrosyl-DNA phosphodiesterase 1 (TDP1): qHTS in cells in absence of CPT. DT40 Tdp1-/- hTDP1 cells, no CPT, ATP luminescence, 48 h. Potency, µM (titrated, usually from 46.2 µM), usual class: inhibitors. 420,000 compounds, 15% hits; note: nearly all actives have a fitted effect of over 55% in size
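Growth kinetics read by CellTiter-Glo luminescence after ≥48 hr at 37 °C. Cells: DT40 Tdp1-/- stably carrying human TDP1, 400 per well, compound exposure in the absence of CPT (DMSO vehicle).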
HT1080 IDH1KD tx = kills HT-1080 cells with IDH1 knockdown; Potency, µM (series often up to 46.1 µM), usual class: cytotoxic; AID 686971; HT-1080 IDH1 knockdown viability, ATP luminescence, 48 h; 360,000 compounds, 2% hits
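After a 2 h attachment period, IDH1KD HT-1080 cells took pin-transferred compound for 48 h at 37 °C; ATP-based luminescence after 10 min room-temperature reagent incubation reported viability.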
TDP1 cell CPT = DT40-hTDP1 cell growth loss with CPT | chicken DT40 Tdp1-/-;hTDP1 cells + 20 nM CPT, ATP luminescence, 48 h | Potency, µM (series often up to 46.2 µM), usual class: inhibitors | AID 686979 | 420,000 compounds, 12% hits; note: nearly all actives have a fitted effect of over 55% in size
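Chicken DT40 Tdp1-/- cells complemented with human TDP1, 400 cells/well, exposed to compounds plus 20 nM camptothecin for at least 48 h at 37 C; viability read as ATP content by CellTiter-Glo luminescence.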
HepG2 viability = kills HepG2 cells in TGF-b inhibitor counter-screen. HepG2 CAGA-GFP viability, ATP luminescence, 18 h. Potency, µM (highest dose often 46.1 µM), hits mostly cytotoxic. 410,000 compounds, 0.76% hits. AID 588856
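HepG2 CAGA-GFP cells (1000/well, DMEM with 1% FBS) received compound, then TGF-beta at 500 pg/mL final, and were incubated 18 hours at 37 degrees C. Viability was read by CellTiter-Glo luminescence. Media-only wells were set as complete cell-killing and DMSO as no toxicity.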
TGFb inhibitor = inhibitors of TGF-b signaling. HepG2 CAGA-GFP TGF-b/SMAD3 reporter, GFP fluorescence, 18 h; TGF-beta stimulated, 500 pg/mL final. Potency, µM (highest dose often 46.1 µM), actives largely listed as inhibitors. 410,000 compounds, 1.2% hits; note: nearly all actives have a fitted effect of over 65% in size
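HEPG2 CAGA-GFP, 1000 cells/well; 2 h settle, 37 C; cpd via pin tool; TGF-b 500 pg/mL final; 18 h, 37 C; GFP imaging ex488/em500-530; %Activity normalised to -TGF-b and +DMSO controls; CRC fit, curve class.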
Numbers stand for hits; [ ] = dose if it differs, or a comment. Sampled rows, rich in hits. Any-hit rate of the full collection: about 17%. Calls come from the whole dose curve; as a rule, active = well fitted curve in the direction sought with a large enough effect; inconclusive = small, poorly fitted or top-dose-only effect, or another doubt; inactive = no such curve, though single readings can be large; an effect the other way counts as inactive or inconclusive.

What do the screens show for `O=C(NCCc1csc(-c2ccccc2)n1)c1c(F)cccc1F`?
HT1080-NT tox: inactive; DT40 TDP1 no CPT: inconclusive; HT1080 IDH1KD tx: inactive; TDP1 cell CPT: inconclusive; HepG2 viability: inactive; TGFb inhibitor: inactive

What do the screens show for `CCCCCCn1c(=O)n2n(c1=O)[C@@H]1CN(S(=O)(=O)c3ccc(C)cc3)C[C@]1(O)[C@@H](OC(=O)NCc1ccccc1)C2`?
HT1080-NT tox: inconclusive; DT40 TDP1 no CPT: inconclusive; HT1080 IDH1KD tx: inactive; TDP1 cell CPT: inconclusive; HepG2 viability: inactive; TGFb inhibitor: inconclusive

Results for O=C1C=C(c2ccc(-c3ccccc3)cc2)C[C@@H](c2ccc3c(c2)OCO3)C1 ?
HT1080-NT tox: inactive; DT40 TDP1 no CPT: inactive; HT1080 IDH1KD tx: inactive; TDP1 cell CPT: inactive; HepG2 viability: inactive; TGFb inhibitor: inactive

What do the screens show for `Cc1ccc(CN2CCSCC2)c(C)c1`?
HT1080-NT tox: inactive; DT40 TDP1 no CPT: inactive; HT1080 IDH1KD tx: inactive; TDP1 cell CPT: inactive; HepG2 viability: inactive; TGFb inhibitor: inactive

How did CN(C)c1ccc(C(=O)c2ccc(O)cc2O)cc1 do in these assays?
HT1080-NT tox: inactive; DT40 TDP1 no CPT: inconclusive; HT1080 IDH1KD tx: inactive; TDP1 cell CPT: inconclusive; HepG2 viability: inactive; TGFb inhibitor: inactive

How did COc1ccc(NC(=O)CSc2nnc3n2CCCCC3)cc1S(=O)(=O)N(C)C do in these assays?
HT1080-NT tox: inactive; DT40 TDP1 no CPT: inactive; HT1080 IDH1KD tx: inactive; TDP1 cell CPT: inactive; HepG2 viability: inactive; TGFb inhibitor: inactive

What do the screens show for `O=C(NC1CCCC1)C(c1ccncc1)N(C(=O)Cn1nnc(-c2ccccc2F)n1)c1cccc(F)c1` (stereo not drawn)?
HT1080-NT tox: inactive; DT40 TDP1 no CPT: inactive; HT1080 IDH1KD tx: inactive; TDP1 cell CPT: inactive; HepG2 viability: inactive; TGFb inhibitor: inactive

Results for CC(=O)Nc1ccc(NC(=O)C(C)OC(=O)CNS(=O)(=O)c2ccc(Br)cc2Cl)cc1 (stereo not drawn) ?
HT1080-NT tox: inactive; DT40 TDP1 no CPT: 23µM; HT1080 IDH1KD tx: inactive; TDP1 cell CPT: inactive; HepG2 viability: inactive; TGFb inhibitor: inactive

Results for Cc1ccc(CNC(=O)N[C@@H](Cc2ccccc2)C(=O)O)cc1 ?
HT1080-NT tox: inactive; DT40 TDP1 no CPT: inactive; HT1080 IDH1KD tx: inactive; TDP1 cell CPT: inactive; HepG2 viability: inactive; TGFb inhibitor: inconclusive

Results for COc1ccccc1-c1cc(C(=O)Nc2c(C)nn(Cc3ccc(Cl)cc3)c2C)no1 ?
DT40 TDP1 no CPT: 20.6µM; TDP1 cell CPT: 20.6µM; HepG2 viability: inactive; TGFb inhibitor: inconclusive

What do the screens show for `NC(=O)C1(N2CCCCC2)CCN(C2CC(=O)N(Cc3cccs3)C2=O)CC1` (stereo not drawn)?
HT1080-NT tox: inactive; DT40 TDP1 no CPT: inactive; HT1080 IDH1KD tx: inactive; TDP1 cell CPT: inactive; HepG2 viability: inactive; TGFb inhibitor: inactive

What do the screens show for `CC1CCCC(C)N1CCCNC(=O)c1ccc2nc(N3CCCCC3)sc2c1` (stereo not drawn)?
HT1080-NT tox: inactive; DT40 TDP1 no CPT: inactive; HT1080 IDH1KD tx: inactive; TDP1 cell CPT: inactive; HepG2 viability: inactive; TGFb inhibitor: inactive

How did O=C(c1ccc(S(=O)(=O)N2CCCC2)cc1)N1CCN(Cc2ccc3c(c2)OCO3)CC1 do in these assays?
HT1080-NT tox: inactive; DT40 TDP1 no CPT: 16µM; HT1080 IDH1KD tx: inactive; TDP1 cell CPT: inconclusive; HepG2 viability: inactive; TGFb inhibitor: inactive

How did O=C(C1CCN(c2nc(-c3ccccc3)nc3c2CCC3)CC1)N1CCC(O)CC1 do in these assays?
HT1080-NT tox: inactive; DT40 TDP1 no CPT: inconclusive; HT1080 IDH1KD tx: inactive; TDP1 cell CPT: inconclusive; HepG2 viability: inactive; TGFb inhibitor: inactive

How did COC(=O)c1c(-c2ccc(Cl)cc2)noc1N1CCN(c2cccc(C)c2C)CC1 do in these assays?
DT40 TDP1 no CPT: inconclusive; TDP1 cell CPT: 16µM; HepG2 viability: inactive; TGFb inhibitor: inactive

What do the screens show for `O=C(NCCS(=O)(=O)N1CCN(c2ccccc2)CC1)C12CC3CC(CC(C3)C1)C2`?
HT1080-NT tox: inactive; DT40 TDP1 no CPT: 21µM; HT1080 IDH1KD tx: inactive; TDP1 cell CPT: 26µM; HepG2 viability: inactive; TGFb inhibitor: inactive

Results for COc1ccc(CCNC(=S)Nc2cc(C)cc(C)c2)cc1 ?
HT1080-NT tox: inactive; DT40 TDP1 no CPT: 23µM; HT1080 IDH1KD tx: inactive; TDP1 cell CPT: inconclusive; HepG2 viability: inactive; TGFb inhibitor: inactive

What do the screens show for `COc1cccc(C(=O)Nc2nnc(-c3ccc(Cl)cc3)o2)c1`?
HT1080-NT tox: inactive; DT40 TDP1 no CPT: 10µM; HT1080 IDH1KD tx: inactive; TDP1 cell CPT: 10µM; HepG2 viability: inactive; TGFb inhibitor: inactive

Results for O=c1oc2c(CN3CCN(CCO)CC3)c(O)ccc2cc1-c1ccccc1 ?
DT40 TDP1 no CPT: inactive; TDP1 cell CPT: inactive; HepG2 viability: inactive; TGFb inhibitor: inactive

How did COc1ccccc1NC(=O)c1oc2ccccc2c1NC(=O)C1CCCCC1 do in these assays?
DT40 TDP1 no CPT: inconclusive; TDP1 cell CPT: inactive; HepG2 viability: inactive; TGFb inhibitor: inactive

How did COc1ccc(-c2ccc3c(c2)C2CC3CCN2S(=O)(=O)c2ccccc2C)cc1 (stereo not drawn) do in these assays?
HT1080-NT tox: inactive; DT40 TDP1 no CPT: 16µM; HT1080 IDH1KD tx: inactive; TDP1 cell CPT: inconclusive; HepG2 viability: inactive; TGFb inhibitor: inactive

Results for COc1ccc(OC)c(-c2ccc(O)c(CN3CCc4c([nH]c5ccccc45)C3)c2)c1 ?
DT40 TDP1 no CPT: inconclusive; TDP1 cell CPT: inactive[9.04 µM]

What do the screens show for `COc1cc(OC)c(NS(=O)(=O)c2cc(-c3cnc(C)o3)ccc2OC)cc1Cl`?
DT40 TDP1 no CPT: 13µM; TDP1 cell CPT: 20.6µM; HepG2 viability: inactive; TGFb inhibitor: inactive

Results for Cc1ccc(CNC(=O)COc2ccc(C)nc2[N+](=O)[O-])cc1 ?
HT1080-NT tox: inactive; DT40 TDP1 no CPT: inactive; HT1080 IDH1KD tx: inactive; TDP1 cell CPT: inactive; HepG2 viability: inactive; TGFb inhibitor: inactive

What do the screens show for `N#Cc1ccccc1NC(=O)COc1ccccc1C(=O)Nc1ccccc1`?
HT1080-NT tox: inactive; DT40 TDP1 no CPT: inconclusive; HT1080 IDH1KD tx: inactive; TDP1 cell CPT: 16µM; HepG2 viability: inactive; TGFb inhibitor: inactive

How did CCOC(=O)c1c(C)[nH]c(C(=O)N/N=C/c2cc([N+](=O)[O-])ccc2O)c1C do in these assays?
HT1080-NT tox: inactive; DT40 TDP1 no CPT: 6.5µM; HT1080 IDH1KD tx: inconclusive; TDP1 cell CPT: 6.5µM; HepG2 viability: inactive; TGFb inhibitor: inactive

Source: PubChem
